These results are taken from PubChem BioAssay AID652061 (Broad Institute, 2013).

The other results are listed elsewhere or left out. Active and inactive are the calls of the source.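 How the source made its calls: active means signal increase whose fitted curve reaches an absolute level of 40 at a concentration under 10 µM; inactive means activity opposite to the expected increase, or the rest.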

This assay can be described thus: start codon recognition fidelity modulators – S. cerevisiae, UUG firefly luciferase, cherry-pick, set 2, dose response (AID 652061).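 Further: 0% = median DMSO signal and 100% = twice the DMSO signal.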 Particulars: luminescence, 4 h, 100% means double the DMSO signal; max activity: measured here: max activity, test 2, at 38 µM, test 2, stronger effect = higher value unless noted; series mostly up to 38 µM.

In the case of `O=C(c1cccnc1)N1C[C@H]2[C@@H](c3ccccc31)[C@H](CO)N2C(=O)C1CC1`, the max activity is 24.4% [at 0.035 µM, test 1, stronger effect = higher value] (inactive).
Take `CCc1cccc(C)c1N(C(=O)Cn1c(CO)nc2ccccc21)C(C)COC` (centres undefined): the max activity was 6.66% [measured here: max activity, test 2, at 12 µM, test 2, stronger effect = higher value] and the result was inactive.
As to `CC(=O)Nc1ccccc1-c1cn(CC(=O)N2CCOCC2)nn1`, the max activity was 8.61% [at 75 µM, test 1, stronger effect = higher value] (inactive).
Take `C#CCSc1nnc(-c2sc3ccccc3c2Cl)o1`: the max activity is 6.33% [measured here: max activity, test 2, at 0.46 µM, test 2, stronger effect = higher value] and the compound was called inactive.
As to `COCCCNC(=O)Cn1cc(C(=O)C2CC2)c2ccccc21`, the max activity was -7.83% [measured here: max activity, test 2, at 1.35 µM, test 2, stronger effect = higher value] and the compound was classed as inactive.
Regarding `Cc1ccc(F)cc1NC(=O)Cc1nn(C)c(=O)c2ccccc12`, the max activity was -14.8% [measured here: max activity, test 2, at 12 µM, test 2, stronger effect = higher value] and the compound was called inactive.
For `Cc1onc(-c2ccc(Cl)cc2)c1-c1ccnn1S(=O)(=O)c1ccc(Cl)cc1`, in that order: 13.9% and “inactive”.
In the case of `CCOC(=O)C(=Cc1ccccc1OC)C(=O)OCC`, the max activity is 9.08% [measured here: max activity, test 2, at 0.15 µM, test 2, stronger effect = higher value] and the compound was called inactive.
